# Measured values taken from the supplement of paper PMC4466140.
# Tests used:
# Experiment in all cases: SPOT peptide array binding signal intensity (averaged, normalized) (arbitrary units (background-subtracted, floor 0; scale differs between SH3 domains)); higher = stronger binding of the SH3 domain to the peptide
# AgAbp1 = molecular target: AgAbp1
# Method in brief: (§1)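 Binding signal refers to normalized, background-subtracted spot intensity averaged over replicates, expressed in arbitrary units that differ between domains. GST-fused SH3 domains from four yeast species were incubated at 10 μg/ml overnight at 4°C on cellulose membranes of synthetic 15-mer peptides with cysteines replaced by serines. Bound protein was detected with anti-GST antibody, an HRP anti-mouse secondary and luminol, and quantified with Genespotter.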
# AgBbc1 = molecular target: AgBbc1
# Method in brief: as §1
# AgBem1-D1 = molecular target: AgBem1-D1
# Method in brief: as §1
# AgBzz1-D1 = molecular target: AgBzz1-D1
# Method in brief: as §1
# AgBzz1-D2 = molecular target: AgBzz1-D2
# Method in brief: as §1
# AgCyk3 = molecular target: AgCyk3
# Method in brief: as §1
# AgFus1 = molecular target: AgFus1
# Method in brief: as §1
# AgHof1 = molecular target: AgHof1
# Method in brief: as §1
# AgHse1 = molecular target: AgHse1
# Method in brief: as §1
# AgLsb1 = molecular target: AgLsb1
# Method in brief: as §1
# AgLsb4 = molecular target: AgLsb4
# Method in brief: as §1
# AgMyo5 = molecular target: AgMyo5
# Method in brief: as §1
# AgNbp2 = molecular target: AgNbp2
# Method in brief: as §1
# AgRvs167 = molecular target: AgRvs167
# Method in brief: as §1
# AgSho1 = molecular target: AgSho1
# Method in brief: as §1
# AgSla1-D1-D2 = molecular target: AgSla1-D1-D2
# Method in brief: as §1
# AgSla1-D3 = molecular target: AgSla1-D3
# Method in brief: as §1
# CaAbp1-D1 = molecular target: CaAbp1-D1
# Method in brief: as §1
# CaAbp1-D2 = molecular target: CaAbp1-D2
# Method in brief: as §1
# CaBbc1 = molecular target: CaBbc1
# Method in brief: as §1
# CaBem1-D1 = molecular target: CaBem1-D1
# Method in brief: as §1
# CaBzz1-D1 = molecular target: CaBzz1-D1
# Method in brief: as §1
# CaBzz1-D2 = molecular target: CaBzz1-D2
# Method in brief: as §1
# CaCyk3 = molecular target: CaCyk3
# Method in brief: as §1
# CaFus1 = molecular target: CaFus1
# Method in brief: as §1
# CaHof1 = molecular target: CaHof1
# Method in brief: as §1
# CaHse1 = molecular target: CaHse1
# Method in brief: as §1
# CaLsb1 = molecular target: CaLsb1
# Method in brief: as §1
# CaLsb4 = molecular target: CaLsb4
# Method in brief: as §1
# CaMyo5 = molecular target: CaMyo5
# Method in brief: as §1
# CaNbp2 = molecular target: CaNbp2
# Method in brief: as §1
# CaRvs167 = molecular target: CaRvs167
# Method in brief: as §1
# CaRvs167-3 = molecular target: CaRvs167-3
# Method in brief: as §1
# CaSho1 = molecular target: CaSho1
# Method in brief: as §1
# CaSla1-D1-D2 = molecular target: CaSla1-D1-D2
# Method in brief: as §1
# CaSla1-D3 = molecular target: CaSla1-D3
# Method in brief: as §1
# ScAbp1 = molecular target: ScAbp1
# Method in brief: as §1
# ScBbc1 = molecular target: ScBbc1
# Method in brief: as §1
# ScBem1-D1 = molecular target: ScBem1-D1
# Method in brief: as §1
# ScBzz1-D1 = molecular target: ScBzz1-D1
# Method in brief: as §1
# ScBzz1-D2 = molecular target: ScBzz1-D2
# Method in brief: as §1
# ScCyk3 = molecular target: ScCyk3
# Method in brief: as §1
# ScFus1 = molecular target: ScFus1
# Method in brief: as §1
# ScHof1 = molecular target: ScHof1
# Method in brief: as §1
# ScHse1 = molecular target: ScHse1
# Method in brief: as §1
# ScLsb1 = molecular target: ScLsb1
# Method in brief: as §1
# ScLsb2 = molecular target: ScLsb2
# Method in brief: as §1
# ScLsb3 = molecular target: ScLsb3
# Method in brief: as §1
# ScLsb4 = molecular target: ScLsb4
# Method in brief: as §1
# ScMyo3 = molecular target: ScMyo3
# Method in brief: as §1
# ScMyo5 = molecular target: ScMyo5
# Method in brief: as §1
# ScNbp2 = molecular target: ScNbp2
# Method in brief: as §1
# ScPex13 = molecular target: ScPex13
# Method in brief: as §1
# ScRvs167 = molecular target: ScRvs167
# Method in brief: as §1
# ScSho1 = molecular target: ScSho1
# Method in brief: as §1
# ScSla1-D1-D2 = molecular target: ScSla1-D1-D2
# Method in brief: as §1
# ScSla1-D3 = molecular target: ScSla1-D3
# Method in brief: as §1
# SpAbp1-D1 = molecular target: SpAbp1-D1
# Method in brief: as §1
# SpBbc1 = molecular target: SpBbc1
# Method in brief: as §1
# SpBzz1-D1 = molecular target: SpBzz1-D1
# Method in brief: as §1
# SpBzz1-D2 = molecular target: SpBzz1-D2
# Method in brief: as §1
# SpCyk3 = molecular target: SpCyk3
# Method in brief: as §1
# SpHof1 = molecular target: SpHof1
# Method in brief: as §1
# SpHof1-2 = molecular target: SpHof1-2
# Method in brief: as §1
# SpHof1-3 = molecular target: SpHof1-3
# Method in brief: as §1
# SpHse1 = molecular target: SpHse1
# Method in brief: as §1
# SpLsb1 = molecular target: SpLsb1
# Method in brief: as §1
# SpLsb4 = molecular target: SpLsb4
# Method in brief: as §1
# SpMyo1 = molecular target: SpMyo1
# Method in brief: as §1
# SpNbp2 = molecular target: SpNbp2
# Method in brief: as §1
# SpPex13 = molecular target: SpPex13
# Method in brief: as §1
# SpRvs167 = molecular target: SpRvs167
# Method in brief: as §1
# SpSla1-D1-D2 = molecular target: SpSla1-D1-D2
# Method in brief: as §1
# SpSla1-D3 = molecular target: SpSla1-D3
# Method in brief: as §1
binder,measurement,setting,value
DDEDVPPQLPTRTKS,SPOT peptide array binding signal intensity,AgAbp1,≤ 0
same,SPOT peptide array binding signal intensity,AgBbc1,14.5
same,SPOT peptide array binding signal intensity,AgBem1-D1,1
same,SPOT peptide array binding signal intensity,AgBzz1-D1,28
same,SPOT peptide array binding signal intensity,AgBzz1-D2,11.5
same,SPOT peptide array binding signal intensity,AgCyk3,≤ 0
same,SPOT peptide array binding signal intensity,AgFus1,6.5
same,SPOT peptide array binding signal intensity,AgHof1,28
same,SPOT peptide array binding signal intensity,AgHse1,17
same,SPOT peptide array binding signal intensity,AgLsb1,14
same,SPOT peptide array binding signal intensity,AgLsb4,6150
same,SPOT peptide array binding signal intensity,AgMyo5,1.75
same,SPOT peptide array binding signal intensity,AgNbp2,≤ 0
same,SPOT peptide array binding signal intensity,AgRvs167,53.2
same,SPOT peptide array binding signal intensity,AgSho1,10
same,SPOT peptide array binding signal intensity,AgSla1-D1-D2,≤ 0
same,SPOT peptide array binding signal intensity,AgSla1-D3,≤ 0
same,SPOT peptide array binding signal intensity,CaAbp1-D1,≤ 0
same,SPOT peptide array binding signal intensity,CaAbp1-D2,≤ 0
same,SPOT peptide array binding signal intensity,CaBbc1,45
same,SPOT peptide array binding signal intensity,CaBem1-D1,9.5
same,SPOT peptide array binding signal intensity,CaBzz1-D1,≤ 0
same,SPOT peptide array binding signal intensity,CaBzz1-D2,≤ 0
same,SPOT peptide array binding signal intensity,CaCyk3,3
same,SPOT peptide array binding signal intensity,CaFus1,78
same,SPOT peptide array binding signal intensity,CaHof1,7.5
same,SPOT peptide array binding signal intensity,CaHse1,27
same,SPOT peptide array binding signal intensity,CaLsb1,6.5
same,SPOT peptide array binding signal intensity,CaLsb4,6780
same,SPOT peptide array binding signal intensity,CaMyo5,2
same,SPOT peptide array binding signal intensity,CaNbp2,≤ 0
same,SPOT peptide array binding signal intensity,CaRvs167,1080
same,SPOT peptide array binding signal intensity,CaRvs167-3,3.5
same,SPOT peptide array binding signal intensity,CaSho1,≤ 0
same,SPOT peptide array binding signal intensity,CaSla1-D1-D2,≤ 0
same,SPOT peptide array binding signal intensity,CaSla1-D3,≤ 0
same,SPOT peptide array binding signal intensity,ScAbp1,≤ 0
same,SPOT peptide array binding signal intensity,ScBbc1,0.5
same,SPOT peptide array binding signal intensity,ScBem1-D1,≤ 0
same,SPOT peptide array binding signal intensity,ScBzz1-D1,6
same,SPOT peptide array binding signal intensity,ScBzz1-D2,22
same,SPOT peptide array binding signal intensity,ScCyk3,1
same,SPOT peptide array binding signal intensity,ScFus1,6
same,SPOT peptide array binding signal intensity,ScHof1,16.5
same,SPOT peptide array binding signal intensity,ScHse1,23.5
same,SPOT peptide array binding signal intensity,ScLsb1,576
same,SPOT peptide array binding signal intensity,ScLsb2,≤ 0
same,SPOT peptide array binding signal intensity,ScLsb3,9300
same,SPOT peptide array binding signal intensity,ScLsb4,3020
same,SPOT peptide array binding signal intensity,ScMyo3,≤ 0
same,SPOT peptide array binding signal intensity,ScMyo5,≤ 0
same,SPOT peptide array binding signal intensity,ScNbp2,≤ 0
same,SPOT peptide array binding signal intensity,ScPex13,1570
same,SPOT peptide array binding signal intensity,ScRvs167,1980
same,SPOT peptide array binding signal intensity,ScSho1,6
same,SPOT peptide array binding signal intensity,ScSla1-D1-D2,1
same,SPOT peptide array binding signal intensity,ScSla1-D3,0.5
same,SPOT peptide array binding signal intensity,SpAbp1-D1,≤ 0
same,SPOT peptide array binding signal intensity,SpBbc1,3.75
same,SPOT peptide array binding signal intensity,SpBzz1-D1,0.5
same,SPOT peptide array binding signal intensity,SpBzz1-D2,≤ 0
same,SPOT peptide array binding signal intensity,SpCyk3,≤ 0
same,SPOT peptide array binding signal intensity,SpHof1,16.8
same,SPOT peptide array binding signal intensity,SpHof1-2,7
same,SPOT peptide array binding signal intensity,SpHof1-3,6
same,SPOT peptide array binding signal intensity,SpHse1,7
same,SPOT peptide array binding signal intensity,SpLsb1,27.5
same,SPOT peptide array binding signal intensity,SpLsb4,7620
same,SPOT peptide array binding signal intensity,SpMyo1,≤ 0
same,SPOT peptide array binding signal intensity,SpNbp2,8
same,SPOT peptide array binding signal intensity,SpPex13,≤ 0
same,SPOT peptide array binding signal intensity,SpRvs167,1800
same,SPOT peptide array binding signal intensity,SpSla1-D1-D2,≤ 0
same,SPOT peptide array binding signal intensity,SpSla1-D3,3
EEEEEHPPLPARRKS,SPOT peptide array binding signal intensity,SpBzz1-D2,2
same,SPOT peptide array binding signal intensity,SpCyk3,≤ 0
same,SPOT peptide array binding signal intensity,SpHof1,0.5
same,SPOT peptide array binding signal intensity,SpHof1-2,1
same,SPOT peptide array binding signal intensity,SpHof1-3,1
same,SPOT peptide array binding signal intensity,SpHse1,1
same,SPOT peptide array binding signal intensity,SpLsb1,10
same,SPOT peptide array binding signal intensity,SpLsb4,7640
same,SPOT peptide array binding signal intensity,SpMyo1,≤ 0
same,SPOT peptide array binding signal intensity,SpNbp2,3.5
same,SPOT peptide array binding signal intensity,SpPex13,≤ 0
same,SPOT peptide array binding signal intensity,SpRvs167,1510
same,SPOT peptide array binding signal intensity,SpSla1-D1-D2,≤ 0
same,SPOT peptide array binding signal intensity,SpSla1-D3,5
